GalR3 antagonist – blocks the human galanin receptor 3 | HEK293 GalR3-CNG cAMP membrane potential fluorescence; galR3 body fused to GalR1 C-terminus | O60755 | 0.44% of 360,000 active | inhibition, % at 3 µM;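 active means inhibition above the screen-wide average plus 3 SD, cut at about 13% in these data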;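 further: forskolin and galanin both at EC90 stimulate the cells; cAMP rise reported by CNG channel membrane potential dye signal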
Target sequence (O60755 1-299 limits assumed): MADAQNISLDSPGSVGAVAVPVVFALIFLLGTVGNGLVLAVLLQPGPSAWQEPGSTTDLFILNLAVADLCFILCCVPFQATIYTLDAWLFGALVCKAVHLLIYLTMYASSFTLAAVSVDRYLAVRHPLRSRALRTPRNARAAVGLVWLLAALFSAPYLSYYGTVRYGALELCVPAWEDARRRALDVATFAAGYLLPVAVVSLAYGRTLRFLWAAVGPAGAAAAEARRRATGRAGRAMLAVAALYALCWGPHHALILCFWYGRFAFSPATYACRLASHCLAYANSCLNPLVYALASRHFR
697 NFkB inh – inhibitors of the PMA/ionomycin-induced NF-kB reporter in 697 B cells | 697 B-cell NF-kB luciferase reporter, 16 h | inhibition, % at 4 µM | 0.33% of 330,000 active; in the data active means inhibition above about 35%
Gli-Sufu antag – Gli-Sufu pathway antagonism. Sufu-KO-LIGHT fibroblasts, Gli luciferase reporter luminescence. inhibition, % at 5 µM. 0.74% of 340,000 active;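 active means inhibition above about 55%, limit read from the data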
Jurkat NFkB inh – inhibitors of the PMA/ionomycin-induced NF-kB reporter in Jurkat cells; PMA/ionomycin-induced NF-kB luciferase reporter, luminescence; inhibition, % at 4 µM; 0.53% of 330,000 active; AID 435003; in the data active means inhibition above about 50%
NR2F2 inh – NR2F2 (human) inhibition, primary screen; 0.7% of 370,000 active; inhibition, % at 8.6 µM; HEK293T NGFI-A luciferase reporter, luminescence;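 active means inhibition above a per-plate cutoff, mean inhibition of test wells between control levels plus 3 SD, cut at about 38% in these data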;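 further: cells cotransfected with COUP-TFII expression vector driving the NGFI-A reporter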
Target sequence (P24468 whole entry, looked up): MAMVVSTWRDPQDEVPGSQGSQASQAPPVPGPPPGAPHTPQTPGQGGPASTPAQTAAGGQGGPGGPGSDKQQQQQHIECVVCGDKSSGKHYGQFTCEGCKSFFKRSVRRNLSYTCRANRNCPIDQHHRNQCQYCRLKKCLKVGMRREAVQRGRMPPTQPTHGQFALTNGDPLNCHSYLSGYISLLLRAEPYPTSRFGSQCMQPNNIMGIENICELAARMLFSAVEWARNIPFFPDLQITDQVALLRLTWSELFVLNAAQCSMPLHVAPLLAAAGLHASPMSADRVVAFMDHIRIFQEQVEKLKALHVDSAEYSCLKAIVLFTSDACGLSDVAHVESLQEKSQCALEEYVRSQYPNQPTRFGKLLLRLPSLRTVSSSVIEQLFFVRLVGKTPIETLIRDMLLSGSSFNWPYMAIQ
GalR3 conf – GalR3 (human) antagonism, confirmation; 59% of 1,600 active; inhibition, % at 3 µM; AID 652245; HEK293 GalR3 CNG cAMP biosensor, membrane potential fluorescence; galR3 fused to GalR1 carboxy tail; challenged with forskolin and galanin at EC90; shares compounds with GalR3 antagonist;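 active means inhibition above the primary screen's cutoff, the mean inhibition of all screened compounds plus 3 SD, cut at about 13% in these data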
CNG parental – acts as nonspecific agonist in parental HEK-CNG cells. shares compounds with GalR3 antagonist. HEK293-CNG parental cells, cAMP membrane potential fluorescence; normalised: DMSO wells 0%, forskolin wells 100%. activation, % at 3 µM. 10% of 1,600 active. AID 652268; in the data active means activation above about 1.3%
Gal4-VP16 ctr – inhibits VP16 reporter, flagging COUP-TFII antagonist hits; shares compounds with NR2F2 inh; HEK293 Gal4-VP16 luciferase reporter, luminescence; inhibition, % at 8.5 µM; 25% of 2,500 active; in the data active means inhibition above about 13%
NR2F2 inh conf – COUP-TFII (NR2F2) inhibition, confirmation assay | HEK293 NGFI-A luciferase reporter, luminescence | shares compounds with NR2F2 inh | inhibition, % at 8.5 µM | 45% of 2,500 active;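 active means mean inhibition over three repeats above a set limit taken from the earlier primary screen, cut at about 38% in these data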
Numbers stand for hits; i = inactive; nt = no result given. In the library only some 2% were active in any assay of this set; here they are far more common.

SMILES	GalR3 antagonist	697 NFkB inh	Gli-Sufu antag	Jurkat NFkB inh	NR2F2 inh	GalR3 conf	CNG parental	Gal4-VP16 ctr	NR2F2 inh conf
CCOC(=O)c1sc(NC(=O)c2ccc(C)s2)cc1C	i	i	i	i	i	nt	nt	nt	nt
COc1ccc(NC(=O)CSc2ncccc2C(=O)OC(C)C)cc1OC	28	i	i	i	58	13	i	i	i
c1ccc(CNc2ncnc3ccccc23)cc1	93	i	i	i	64	86	i	i	53
O=C(Nc1ccc(Cl)cc1)c1ccc(CN2CCc3ccccc3C2)cc1	107.5	i	i	i	41.4	102.2	i	i	i
O=S(=O)(c1ccccc1)N1CCC(O)(CSc2ccc(F)cc2)CC1	72	i	i	i	40	44	i	i	i
Nc1ccccc1SCC1CSc2nc3ccccc3c(=O)n21 (stereo not given)	i	i	i	i	i	nt	nt	nt	nt
CC(=O)Nc1ccc(/C=C/c2ccc3cccc([N+](=O)[O-])c3n2)cc1	i	i	i	i	i	nt	nt	nt	nt
COC(=O)[C@]12C[C@H](CC(=O)NCCc3ccccc3OC)C(=O)N(Cc3cccc4ccccc34)C1=C[C@H](C(C)C)O[C@@H]2C1CC1	nt	nt	nt	nt	i	nt	nt	nt	nt
COc1cccc(NC(=O)C2CCCN2C(=O)NCc2ccccc2)c1 (stereo not given)	nt	nt	nt	nt	i	nt	nt	nt	nt
Cc1cccc(C)c1NC(=O)CCCSc1nnnn1C	i	i	i	i	i	nt	nt	nt	nt
COc1cccc(NC(=O)c2ccc(CN3CCc4ccccc4C3)cc2)c1	46	i	i	i	54	102	i	i	i
CC(C)NC(=O)N1CCCN(c2nc3ccc(Cl)cc3s2)CC1	20	i	i	i	41	i	i	i	i
CN1/C(=C\C(=O)Nc2ccc(Cl)cc2)C(C)(C)c2ccccc21	i	i	i	i	i	nt	nt	nt	nt
CCOC(=O)CNC(=O)CSc1nc(-c2ccc(C)cc2)ns1	i	i	i	i	i	nt	nt	nt	nt
COc1ccc(NC(=O)COc2ccc(N(C)S(=O)(=O)c3ccc(Cl)cc3)cc2)cc1OC	91	i	i	i	59	85	i	i	58
O=C(Nc1cccc(Br)c1)c1ccc(Cl)c(S(=O)(=O)N2CCOCC2)c1	88	i	i	i	59	100	i	i	57
Nn1c(SCc2cccc3ccccc23)nnc1-c1cc(-c2ccc(F)cc2)n[nH]1	nt	nt	nt	nt	i	nt	nt	nt	nt
CCOC(=O)c1ccc(NC(=O)c2ccc(CN3CCOCC3)cc2)cc1	94	i	i	i	50	110	i	i	38
Cc1nc(C(=O)N2CCc3c([nH]c4ccccc34)C2c2ccccn2)cs1 (stereo not given)	i	i	i	i	i	nt	nt	nt	nt
FC(F)(F)c1cnc(NNC(=S)Nc2ccccc2Cl)c(Cl)c1	55	i	i	i	42	i	i	18	i
CCN(CC)S(=O)(=O)c1ccc(/C=C/C(=O)Nc2ccc(Br)cc2F)cc1	59.4	i	i	i	55.9	98.5	i	i	69.8
Cc1ccc(NC(=O)CSc2ncnc3ccccc23)cc1S(=O)(=O)N1CCCCC1	85	i	i	i	39	104	i	i	i
CCN1/C(=C/c2ccc3cc(C)ccc3[n+]2CC)Sc2cc(C)ccc21	50	nt	90	nt	63	62	6.2	i	53
COc1ccc(OCC(O)CN2CCC(CN3C(=O)c4cccc5cccc(c45)C3=O)CC2)cc1 (stereo not given)	i	i	i	i	i	nt	nt	nt	nt
CCOC(=O)C[N+](C)(C)CCOC1CC2CCC1(C)C2(C)C (stereo not given)	i	i	i	i	i	nt	nt	nt	nt
SMILES	GalR3 antagonist	697 NFkB inh	Gli-Sufu antag	Jurkat NFkB inh	NR2F2 inh	GalR3 conf	CNG parental	Gal4-VP16 ctr	NR2F2 inh conf
Cc1oc(-c2ccc(Cl)cc2)nc1CSCC(=O)NC1CCN(Cc2ccccc2)CC1	96.3	i	i	i	52.4	105.5	i	14.7	57.2
CCC(=O)N1CCc2cc(OC)c(OC)cc2C1COc1ccccc1OC (stereo not given)	i	nt	i	nt	i	nt	nt	nt	nt
CN1CCN(c2ccc(CNS(=O)(=O)Cc3cccc(C(F)(F)F)c3)cc2)CC1	60	i	i	i	61	111	i	i	45
CN1CCCN(C(=O)CSc2nnc(-c3cccnc3)n2C2CCCCC2)CC1	nt	nt	nt	nt	i	nt	nt	nt	nt
CC(=O)Nc1nc(C)cs1	i	i	i	i	i	nt	nt	nt	nt
C/C(=N\NC(=O)c1nnn(-c2nonc2N)c1CN(C)c1ccccc1)c1ccc(O)cc1	i	i	i	i	i	nt	nt	nt	nt
COc1ccc(-c2ocnc2C(=O)NCc2nn(-c3ccccc3)nc2C)cc1	19	i	i	i	60	84	i	i	41
O=C(Nc1ccc(Cc2ccncc2)cc1)C1CCC(N2C(=O)C3C4C=CC(C4)C3C2=O)CC1 (stereo not given)	i	i	i	i	38	nt	nt	i	i
O=C(c1ccccc1)c1ccc(Cn2cc(-c3ccccc3)nn2)cc1	25	i	i	i	38	56	i	i	i
O=C(c1cc(COc2ccc3ncccc3c2)on1)N1CCCC1	101	i	i	i	46	30	i	i	i
CCC(C)NS(=O)(=O)c1ccc(S(=O)(=O)N(CCc2ccc(OC)c(OC)c2)Cc2cccs2)cc1 (stereo not given)	26	i	i	i	58	56	i	i	48
C/C(=N\Nc1ccc2nncn2n1)c1ccco1	i	i	i	i	i	nt	nt	nt	nt
CC(=O)Nc1nc(-c2ccc3c(c2)CCN3S(C)(=O)=O)cs1	i	i	i	i	i	nt	nt	nt	nt
CC(=O)N1c2ccc(S(=O)(=O)NCC3CCC(C(=O)Nc4cccc(C)n4)CC3)cc2CC1C (stereo not given)	24	i	i	i	56	i	i	i	i
COc1cc(C(=O)OCC(=O)c2ccc(S(=O)(=O)N3CCCCC3)cc2)cc(OC)c1OC	i	i	i	i	i	nt	nt	nt	nt
Cc1ccc(N2C(=O)c3cccc4c(N5CCN(C)CC5)ccc(c34)C2=O)c2cccnc12	nt	i	i	i	nt	nt	nt	nt	nt
COc1ccc(-c2cc(C(=O)OCC(=O)Nc3cc(C)on3)c3ccccc3n2)cc1OC	i	i	i	i	i	nt	nt	nt	nt
N#Cc1ccc(NCCCN2CCC(C(O)(c3ccccc3)c3ccccc3)CC2)cc1	nt	nt	nt	nt	i	nt	nt	nt	nt
